# Screening results from PubChem.
# MEKK2mut PB1 HTS = MEK5 binding signal on mutant MEKK2 PB1, primary screen, biochemical, multiplex bead flow cytometry, Alexa488-MEK5. hit rate 0.35% among 290,000. percent response, % at 10 µM. Alexa488-MEK5 binding to MEKK2 mutant; in the data active = percent response above about 24%, passing the limit was not always enough
# SKN-1 inh = suppressors of acrylamide-induced Pgst-4::GFP reporter in worms, primary screen, SKN-1 inhibitor project, whole organism, uHTS, GFP/RFP fluorescence ratio, strain VP596. inhibition, % at 21.8 µM. AID 624304, 2012. hit rate 0.49% among 360,000. C. elegans VP596 Pgst-4::GFP/RFP ratio, 24 h;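 active = interference check ratio from 0.5 to 1.5 plus GFP to RFP signal ratio inhibition reaching or exceeding a fixed threshold, cut at about 30% in these data, passing the limit was not always enough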
# MEKK2 WT-MEK5 = modulators of MEK5 binding to wildtype MEKK2, primary screen, biochemical, multiplex bead flow cytometry, Alexa488-MEK5 | Mitogen-activated protein kinase kinase kinase 2 (Homo sapiens), Q9Y2U5 | Alexa488-MEK5 binding to MEKK2 WT; actives lie on both sides | binding response (% of control), % at 10 µM | hit rate 1.1% among 290,000; in the data active = binding response below about 67% or above about 130%
# NRP1-CendR mod = modulators of CendR peptide binding to NRP-1, primary screen, biochemical, fluorescence polarization, uHTS. FAM-RPARPAR peptide binding to NRP-1. AID 602438, 2012. Neuropilin-1 (Homo sapiens), O14786. inhibition, % at 25 µM. hit rate 0.85% among 360,000;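 active = inhibition or corrected inhibition above about 18%, plus a signal ratio from 0.5 to 1.5, limit read from the data, passing the limit was not always enough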
# MEKK3 PB1 HTS = modulators of MEKK3-MEK5 PB1 binding, primary screen, biochemical, wildtype MEKK3, multiplex bead flow cytometry, Alexa488-MEK5; AID 1529, 2009; hit rate 1.4% among 290,000; bead-based flow cytometry, Alexa488-MEK5 binding to MEKK3; actives lie on both sides; 0 = blocked by unlabeled MEK5, 100 = vehicle; binding response (% of control), % at 10 µM;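 active = binding response more than 3 SD above or below the average of its plate-row segment, actives on both sides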;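 also: Alexa488 bead fluorescence after subtracting the streptavidin-only scavenger bead signal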
# Target sequence (Q99759 whole entry, looked up): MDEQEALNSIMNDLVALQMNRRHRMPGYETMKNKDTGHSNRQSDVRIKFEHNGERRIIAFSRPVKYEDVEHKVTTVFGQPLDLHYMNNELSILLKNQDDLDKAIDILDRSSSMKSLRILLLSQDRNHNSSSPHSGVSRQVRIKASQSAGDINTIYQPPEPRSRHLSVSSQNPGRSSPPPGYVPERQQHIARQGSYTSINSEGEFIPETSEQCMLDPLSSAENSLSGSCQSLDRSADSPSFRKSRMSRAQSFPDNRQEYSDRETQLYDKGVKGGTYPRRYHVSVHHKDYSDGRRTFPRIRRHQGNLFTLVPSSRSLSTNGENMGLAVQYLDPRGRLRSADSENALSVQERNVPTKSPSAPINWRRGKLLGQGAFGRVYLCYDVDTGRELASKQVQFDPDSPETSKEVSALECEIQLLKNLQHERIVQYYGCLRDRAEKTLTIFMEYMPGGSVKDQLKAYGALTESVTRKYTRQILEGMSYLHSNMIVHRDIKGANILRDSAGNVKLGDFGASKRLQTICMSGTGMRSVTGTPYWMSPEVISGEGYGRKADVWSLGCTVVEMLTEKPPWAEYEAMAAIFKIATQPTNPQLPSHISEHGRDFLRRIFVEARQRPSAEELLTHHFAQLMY
# MEKK2wt confirm = modulators of MEK5 binding to wildtype MEKK2, confirmation, biochemical, single concentration, multiplex bead flow cytometry | shares compounds with MEKK3 PB1 HTS | Alexa488-MEK5 binding to MEKK2 WT; actives lie on both sides | binding response (% of control), % at 10 µM | hit rate 2.4% among 5,900; in the data active = binding response below about 16% or above about 210%; inactive = in between
# MEKK2mut confirm = mutant MEKK2 PB1-MEK5 binding signal retest – biochemical, single concentration, multiplex bead flow cytometry, confirmation | Alexa488-MEK5 binding to MEKK2 mutant | AID 1893, 2009 | percent response, % at 10 µM | hit rate 2% among 5,900 | shares compounds with MEKK3 PB1 HTS; in the data active = percent response mostly above about 71%, no sharp cut-off; inactive = mostly below about 38%;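 also: higher means compound restores mutant binding toward wildtype level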
# MEKK3 confirm = MEKK3 wild-type PB1 binding to MEK5, inhibitors, confirmation, biochemical, bead multiplex flow cytometry, single concentration, wildtype; Alexa488-MEK5 binding to MEKK3; stronger effect = lower value; binding response (% of control), % at 10 µM; shares compounds with MEKK3 PB1 HTS; hit rate 1.8% among 5,900;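 active = binding response below 72% of control, or above a set upper limit, though filed actives all read lower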;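 also: 100% = DMSO only wells and 0% = binding blocked by excess unlabeled MEK5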
# Numbers without * were called inactive; . = no result shown; [ ] = dose if it differs, or a comment. Rows were chosen to be rich in hits. Some 3.2% of all compounds tested hit in one or more screens of this group.
SMILES,MEKK2mut PB1 HTS,SKN-1 inh,MEKK2 WT-MEK5,NRP1-CendR mod,MEKK3 PB1 HTS,MEKK2wt confirm,MEKK2mut confirm,MEKK3 confirm
O=C(NCCN1CCCCC1)c1ccco1,5,1,116,-4,129*,101,0,100
CC1(Cc2cccc(F)c2)C(=O)Nc2ccc(-c3cccnc3)cc21 (stereo not drawn),.,14,.,-10,.,.,.,.
O=C(Cn1nnc(-c2ccc(Cl)cc2)n1)NCc1ccco1,11,0,106,-5,106,.,.,.
CCCCCC(=O)N1C[C@H](n2cc(COC(=O)c3ccccc3)nn2)[C@@H](O)C[C@@H]1c1ccc(OC)cc1,.,-8,.,-4,.,.,.,.
O=C(NC1=NCCS1)c1cccc(S(=O)(=O)N2CCOCC2)c1,.,0,.,10,.,.,.,.
COc1ccccc1NC(=O)CSc1nc(N)c(C#N)cc1C#N,0,11,109,-68,130*,104,14,105
CN(C)c1ccc(N=Nc2cccc3ccoc23)cc1,2,29,95,3,98,.,.,.
COc1ccc(NC(=O)CCSCCC(=O)Nc2ccc(OC)cc2OC)c(OC)c1,1,-6,109,-3,137*,101,3,98
Cc1cccc(N=C2Sc3nc4c(C)c(C)ccc4cc3CN2CCN2CCOCC2)c1,24*,3,144*,5,113,136,17,108
CC[C@H](C)[C@@H](CNC)NC[C@@H](Cc1ccc(O)cc1)NCC(C)(C)C,-4,5,113,11,104,.,.,.
O=C1NCCCC1C(=O)N1CCN(C(c2ccccc2)c2ccccc2)CC1 (stereo not drawn),-9,1,98,-1,82*[inhibitor],103,7,108
CCN(CC)CCOC(=O)c1ccc(N/C=C(/C#N)c2nc(-c3cc4ccccc4oc3=O)cs2)cc1,-44,18,36*[inhibitor],-7,15*[inhibitor],14*[inhibitor],-29,13*
CC(C)(C)c1cc(C(=O)NN)n(Cc2ccc(F)cc2)n1,-1,0,106,4,108,.,.,.
NS(=O)(=O)c1ccc(CNC(=O)c2ccc3ccccc3n2)cc1,5,22,103,13,105,.,.,.
O=C(NCCCN1CCc2ccccc2C1)C1CCN(c2nnc(-n3cccc3)s2)CC1,55*,12,219*,10,115,186,62,113
CN(C)c1ccc(C(=O)NN2C(=O)c3ccccc3C2=O)cc1,1,13,120,0,132*,104,1,103
CC1=CC(C)(C)N(C(=O)Nc2ccccc2)c2ccccc21,-15,5,48,-11,43*[inhibitor],97,3,95
CN1CCN(NC(=S)NC(C)(C)CC(C)(C)C)CC1,-4,0,77,8,58*[inhibitor],103,3,105
O=C(NCCc1c[nH]c2ccccc12)C(=O)NCC(c1ccco1)N1CCN(c2ccc(F)cc2)CC1 (stereo not drawn),0,1,107,-5,129*,96,-6,102
CC(C)N1CC(C(=O)Nc2cccc([N+](=O)[O-])c2)CC1=O (stereo not drawn),1,3,105,-15,103,.,.,.
COC(=O)C[C@@H]1CC[C@H](NC(=O)c2cnccn2)[C@@H](CO)O1,.,-2,.,0,.,.,.,.
CC1CCCCN1c1nc2nonc2nc1N1CCCCC1C (stereo not drawn),6,23,97,-11,126*,98,-2,99
COc1ccc(-c2csc(NC(=O)c3cccc(S(=O)(=O)N4CCN(C)CC4)c3)n2)cc1,-8,4,102,-3,72*[inhibitor],125,43,106
CCC(C)(C)C1CCC2(CC1)NC(=O)N(CC(=O)NCCc1ccc(OC)c(OC)c1)C2=O (stereo not drawn),.,27,.,16,.,.,.,.
Cc1ccc(NC(=O)CCN2C(=O)NC(C)(C)C2=O)cc1F,.,-13,.,4,.,.,.,.
SMILES,MEKK2mut PB1 HTS,SKN-1 inh,MEKK2 WT-MEK5,NRP1-CendR mod,MEKK3 PB1 HTS,MEKK2wt confirm,MEKK2mut confirm,MEKK3 confirm
CC1(C)OC(=O)N(NCc2ccccc2)C1(C)O (stereo not drawn),10,3,107,0,108,.,.,.
O=C(O)COc1c(-c2ccccc2)oc2ccccc2c1=O,1,12,101,1,101,.,.,.
CCOc1cc(C(=S)N2CCOCC2)ccc1OS(=O)(=O)c1ccc(NC(C)=O)cc1,8,4,105,1,105,.,.,.
CCN1/C(=C/c2ccc3cc(C)ccc3[n+]2CC)Sc2cc(C)c(C)cc21,13,64,37*,-213,44*[inhibitor],33,-23,58*
Cc1cccc(-n2c(Cc3cc(=O)[nH]c(=O)[nH]3)nnc2SCC(=O)N2CCc3ccccc32)c1,1,-9,104,14,101,.,.,.
CC(=O)N1CCC(=NNC(=O)CSc2cc(C)c(Br)cc2C)CC1,8,1,89,7,97,.,.,.
Nc1ccc(Br)c2c1C(=O)c1ccccc1C2=O,-5,.,79,.,95,.,.,.
Cc1c(C(=O)N(Cc2ccccc2)Cc2cccs2)cnn1-c1ccc(Cl)cc1,27,6,129,4,132*,95,-8,101
CC(C)COP(=O)(OCC(C)C)C(O)c1ccc2c(c1)OCO2 (stereo not drawn),26,4,121,0,130*,98,-5,100
N/C(Cc1ccc([N+](=O)[O-])cc1)=N\OC(=O)Cc1ccccc1,-1,14,98,4,53*[inhibitor],101,1,97
COc1ccc(C2/C=C\CN3CCC[C@H]3C(=O)N2Cc2ccc(F)cc2)cc1 (stereo partly drawn),.,17,.,-41,.,.,.,.
CCc1cc(Cn2nc(-c3ccccc3)cc2C(=O)NCc2ccc(C)cc2)on1,.,-15,.,-2,.,.,.,.
CN(CC(=O)Nc1ccc(Cl)cc1F)C1=NS(=O)(=O)c2ccccc21,.,20,.,10,.,.,.,.
